This assay concerns VDR:RXRa (NR concentration 270 nM, RXRa partner concentration 90 nM). Briefly: PBM binding z-score (relative to random genomic background probes); higher = stronger binding; sequences stand for … in GC…GCGATTGACAGCGTAGAATGAAGG
How it is done:
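Protein-binding microarray (Agilent 4x180K custom design, double-stranded 60-nt probes: 5' GC cap, 34-nt variable region, 24-nt constant primer region; full probe sequence given). Purified or IVT nuclear receptor:RXRα heterodimers (3:1 NR:RXRα, mostly 270:90 nM) or homodimers were incubated for 1 h in PBS with 2% milk and no ligand, then detected with Alexa488 antibodies. Fluorescence from o1-orientation probes (~5 replicates averaged) was converted to z-scores against 500 random hg19 background probes. Variable regions are seed direct-repeat (DR0–DR5) sites, all their single-nucleotide variants and half-site ablations.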
As for CCTGCTAGGTCATGGGCAGCTAATCTACAGTATG, the PBM binding z-score came to 1.19.
For CCGAGTAGGTTATGGGGCTTTCAGGCAACGGTGA the value was -0.375; for CGAATTAGGTCATCCAGGACAGTGAATACATTGA, 5.04; for CCGACTGGGGCATAGGGTTACCATAAGCCAGCCC, 0.304.
In the case of ATCTATAGGTAAAAGTTCAGTGAATCCCGAGGAT, the PBM binding z-score is 1.28.
For TCTCGGAGGACACGAAAGGTCAGGGCTCGACATC, the PBM binding z-score is 3.43.
For TCATATAGGTAAACAGCTGAAAGTCCGTAAGTTA the value was 1.06.
For ATCTCTAGGTAACAAGTACAGTGAAAGAGAGGAC the value was 0.429; for CGTCCAAGGTCAGAGAGTTCAGTGAATGCCGAGT, 7.65; for GCATATAGGTAATACAAGATGAAAGTCCGATTGT, -0.0142.
Under TCATGTAGGTAATACAGGTGAAAGTCGGCATCTA stands 0.207.
On to CCTGCTAGGTCATGGTCAGCTTATCTACAGTATG, for which the PBM binding z-score was determined as 1.54.
For GGAACGAGGGCAAGTTGATACCAGAGTTTGATGG the value was 1.1; for ACAGACAGATGAGTGAAGGTAACTCAGCTGGACG, -0.157.
The sequence GCTATTAGTTGAAAGGGCAACCGGATGATTCTCG showed a PBM binding z-score of 0.47.
CCTTACGGGTAAAGGTTATAGCACGGGTGGTACG: the PBM binding z-score was 0.723.
For CCGACTGGGGCAGAAAGGTTACTATACCATCCGG the value was 0.555; for GCAAGCAGGCCATTTGGGTCACTCAATGACGGGC, 0.865; for TCATATAGGGAAATGCTAGGTGAAAGTCCGATCT, 0.702.
For ACGAGCAGGCCAAGGGTCACTCAAGATTAGTCCG the value was 2.72; for ACAGACAGGTGAGTGAAGGTAACTCAACTGGACG, -0.232; for CCTTACGGGTCACTGACAAGTTATAGCATTTGGA, 3.07.
In the case of ATATGTAGGTTATCGGGTCGTTCAGTTTGCGCAT, the PBM binding z-score stood at 3.89.
In turn, TAGCCTAGGTCAGATCGGGTCAGTATACGCTATA displayed a PBM binding z-score of 3.75.
Under AGTCCAAGTTCATCTAGGTAACGTAAGATATGCT stands 4.48.
Regarding CAAACTCGGTCAAAGGTCAAAGTCGAGCCAACCA, the PBM binding z-score was 6.22.
Under CATACAGGGCCAGCTAGGCCAGAGTAGGGACGGC stands -0.78.
For GCGACAGGGGCAAAGCAGGTTACCATAAGGTTGG the value was 0.898; for AGAATGAGGTTATACGTAGATCAGGGACGAAAGT, 1.46.
In turn, AGAATGAGGTTAAGATCATGGAAACAGAATACAT yielded a PBM binding z-score of 1.28.
As for TCAGACAGGTGAAGGTAACTCACGTACGCAGTCG, the PBM binding z-score is 0.473.
As for CGTCAGAGTTCAACTAAGGTAACGTAAAGCACGC, the PBM binding z-score stood at 5.28.
Consider CCTACTCGGCCAAGGTCATTGATCAGTCAAAGCA, for which the PBM binding z-score worked out at 3.51.
Turning to AGAACGAGGGCTCGCTGAGTTGATAGCAGAGTAG, the PBM binding z-score was -0.517.
GAAACAGGGTCAGCTAGAGGCCAGAGTATGGAAA registered a PBM binding z-score of 3.64.
CGTTCAAGGTCAGAGAGGTCAGTGAATGCCGAGT registered a PBM binding z-score of 7.5.
AGAACGAGGCCACGCTGAGTTGATAGCAGAGTAG came in with a PBM binding z-score of 0.045.
For TCTCGGAGGACACGAAGGTCATAGCTTTCCAGAG the value was 4.04; for CCTCGGAGGACAGAAGGTCAGAGCAGTCCGCTTT, 1.82.
ACATGTAGGTTATCGGGTCATTCAGTTTGCGCAT showed a PBM binding z-score of 5.39.

Values taken from the supplement of paper PMC6555819.
